Reference: the supplement of paper PMC10498489
Among all 2,300 compounds or so, about 330 (14%) showed activity.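 The calls were made as follows: active = median modified Z-score above 1.96; inactive = 1.96 or below.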 These entries were drawn from the full list.

What follows are compounds tested on HepG2 Srxn1-GFP reporter cells (+30 nM CDDO-Me) (assay: Srxn1-GFP intensity median modified Z-score relative to plate median; higher = stronger NRF2 / oxidative stress reporter activation, active = hit call of the paper). Details: 10 µM; exposure time: 24h.
Procedure, shortened: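 Values give the median, over replicates, of the modified Z-score of GFP intensity on each plate. HepG2 Srxn1-GFP BAC reporter cells were co-treated for 24 h with an NRF2 activator at 30 nM and compound at 10 μM (≤0.1% DMSO) in three replicate plates, then analysed per cell for cytoplasmic GFP on confocal images with at least 100 cells. Scaling used 1.4826 × median absolute deviation.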

Row | Structure (SMILES) | Srxn1-GFP intensity median modified Z-score
1 | O=c1c(-c2ccc(O)cc2)coc2cc(O)cc(O)c12 [euspeclibcmpd1252] | 7.05 (active)
2 | COc1cc2c(cc1OC)C1C(=O)c3c(O)cc4c(c3OC1CO2)C=CC(C)(C)O4 (stereo not given) [euspeclibcmpd1478] | 1.56 (inactive)
3 | CCO[C@@]1(C)C[C@H]1NC(=O)N[C@@H]1C[C@@H]1C(F)F | 0.985 (inactive)
4 | CC1=C(/C=C/C(C)=C/C=C/C(C)=C/C=C/C=C(C)/C=C/C=C(C)/C=C/C2=C(C)CCCC2(C)C)C(C)(C)CCC1 [euspeclibcmpd256] | 1.65 (inactive)
5 | O=C(Oc1ccccc1C(=O)O)c1ccccc1O [euspeclibcmpd2] | -0.023 (inactive)
6 | COC(=O)C[C@H]1C2(C)CC34OC5(C)O[C@@]6([C@H](OC(C)=O)C(OC(C)=O)[C@]7(C)C(C(C(=O)C(C)C)C(=O)O[C@H]7c7ccoc7)[C@@]6(O5)[C@H](OC(C)=O)[C@@]3(O)C2OC(=O)C(C)C)[C@]14C (stereo not given in full) [euspeclibcmpd1593] | 0.648 (inactive)
7 | O=C(O)CCCCCCCCCCCCC1C=CCC1 (stereo not drawn) [euspeclibcmpd1516] | 10.6 (active)
8 | CC1(C)O[C@@H]2CC3C4CC(F)=C5CC(=O)C=CC5(C)C4C(O)CC3(C)[C@]2(C(=O)CO)O1 (stereo not given in full) [euspeclibcmpd414] | 0.0846 (inactive)
9 | N=c1[nH]c(F)nc2c1ncn2[C@@H]1O[C@H](COP(=O)(O)O)[C@@H](O)[C@@H]1O [euspeclibcmpd850] | 0.307 (inactive)
10 | C[C@]12CCC3c4ccc(OS(=O)(=O)O)cc4CCC3C1CC[C@H]2O (stereo not given in full) [euspeclibcmpd2359] | 0.435 (inactive)
11 | CC(C=Cc1c(C)c(O)c2ccccc2c1O)=CCC[C@H](C)CCC[C@H](C)CCCC(C)C [euspeclibcmpd621] | -0.697 (inactive)
12 | CCN(CC)CCCC(C)N=c1cc[nH]c2cc(Cl)ccc12 (stereo not given) [euspeclibcmpd325] | -0.157 (inactive)
13 | COc1ccc(-c2cc(=O)c3c(O)cc(OC)c(OC)c3o2)c(OC)c1 [euspeclibcmpd1657] | 0.259 (inactive)
14 | O=C(O[C@@H]1Cc2c(O)cc(O)cc2O[C@@H]1c1cc(O)c(O)c(O)c1-c1c([C@H]2Oc3cc(O)cc(O)c3C[C@H]2OC(=O)c2cc(O)c(O)c(O)c2)cc(O)c(O)c1O)c1cc(O)c(O)c(O)c1 [euspeclibcmpd2312] | -0.214 (inactive)
15 | O=C(O)C(O)C(O)C(O)C(O)C(=O)O (stereo not given) [euspeclibcmpd2053] | -0.466 (inactive)
16 | CC(C)CCCC(C)C1CCC2C3CC[C@H]4C[C@@H](O)CC[C@]4(C)C3CC[C@]12C (stereo not given in full) [euspeclibcmpd2135] | 0.00623 (inactive)
17 | CC(=O)O[C@]1(C(C)=O)CCC2C3CC(C)=C4CC(=O)CC[C@]4(C)C3CC[C@@]21C (stereo not given in full) [euspeclibcmpd178] | -0.198 (inactive)
18 | C=C[C@H]1C[N@]2CC[C@H]1C[C@@H]2[C@@H](O)c1ccnc2ccc(OC)cc12 [euspeclibcmpd2428] | 1.98 (active)

Row | Structure (SMILES) | Srxn1-GFP intensity median modified Z-score
19 | Cc1nc2ccccn2c(=O)c1CCN1CCC(C(=O)c2ccc(F)cc2)CC1 [euspeclibcmpd878] | -0.586 (inactive)
20 | Oc1ccc(OCc2ccccc2)cc1 [euspeclibcmpd515] | 1.16 (inactive)
21 | CCC(C)n1ncn(-c2ccc(N3CCN(c4ccc(OC[C@H]5CO[C@](Cn6cncn6)(c6ccc(Cl)cc6Cl)O5)cc4)CC3)cc2)c1=O (stereo not given in full) [euspeclibcmpd951] | 2.71 (active)
22 | CC(CCC(=O)O)[C@H]1CCC2C3CC[C@@H]4C[C@H](O)CC[C@]4(C)C3C[C@H](O)[C@@]21C (stereo partly drawn) [euspeclibcmpd2112] | -0.195 (inactive)
23 | CC1(C)CC2C(=O)CCC3OC3(C)CCC21 (stereo not drawn) [euspeclibcmpd2011] | -0.362 (inactive)
24 | COC(=O)C1OC(=O)C2OC23C1(C)CCC1C2(C)CCC(=O)C(C)(C)C2CC(OC(C)=O)C13C (stereo not given) [euspeclibcmpd1948] | -0.0565 (inactive)
25 | CCOc1ccc(C(=O)c2ccc(O)c(O)c2O)cc1 [euspeclibcmpd1369] | 0.486 (inactive)
26 | CC(C)(C)CC(=O)OCC(=O)[C@@]1(O)CCC2C3CC=C4CC(=O)C=C[C@]4(C)C3[C@@H](O)C[C@@]21C (stereo not given in full) [euspeclibcmpd2328] | -0.406 (inactive)
27 | COc1ccc2c(c1)OCC(Cc1ccc(OC)c(O)c1)C2=O (stereo not given) [euspeclibcmpd1628] | 21.4 (active)
28 | CC=C(C1=CC(=O)C(OC)=CC1=O)c1ccc(OC)cc1 [euspeclibcmpd1441] | 5.77 (active)
29 | O=C(N/N=C/c1ccc([N+](=O)[O-])o1)c1ccc(O)cc1 [euspeclibcmpd1226] | 0.949 (inactive)
30 | Cc1onc(-c2c(Cl)cccc2Cl)c1C(=O)NC1C(=O)N2C1SC(C)(C)C2C(=O)O (stereo not given) [euspeclibcmpd2174] | -0.262 (inactive)
31 | CC(=O)OCC[C@H](C)CCC=C(C)C [euspeclibcmpd1610] | 1.13 (inactive)
32 | COc1cc2[nH]c(N3CCN(C(=O)c4ccco4)CC3)nc(=N)c2cc1OC [euspeclibcmpd1302] | -0.393 (inactive)
33 | CC(=O)OCC(=O)[C@@]1(O)CCC2C3CC=C4CC(=O)CC[C@]4(C)[C@@]3(F)[C@@H](O)C[C@@]21C (stereo not given in full) [euspeclibcmpd127] | -0.373 (inactive)
34 | C[C@]12CCC3c4ccc(O)cc4CCC3C1CCC2=O (stereo not given in full) [euspeclibcmpd118] | -0.384 (inactive)
35 | COC1=CC(=O)C(=O)C=C1C=CCc1ccccc1 [euspeclibcmpd1419] | 9.05 (active)
